The results in this text go back to PubChem BioAssay (EPA / NIEHS).

Results filed as inconclusive are left out. Calls of active or inactive are those of the source. Rule for the calls: active = hit-call score of the fitted dose curve at least 0.9, where 1 is the maximum; inconclusive = response in the unintended direction; inactive = score below 0.9.

As a reminder, the AC50 is the concentration giving half of the maximal activity seen.

Chain of human Janus Kinase 2 (Jak2), JAK2 (gene 3717) (O60674 whole entry, looked up): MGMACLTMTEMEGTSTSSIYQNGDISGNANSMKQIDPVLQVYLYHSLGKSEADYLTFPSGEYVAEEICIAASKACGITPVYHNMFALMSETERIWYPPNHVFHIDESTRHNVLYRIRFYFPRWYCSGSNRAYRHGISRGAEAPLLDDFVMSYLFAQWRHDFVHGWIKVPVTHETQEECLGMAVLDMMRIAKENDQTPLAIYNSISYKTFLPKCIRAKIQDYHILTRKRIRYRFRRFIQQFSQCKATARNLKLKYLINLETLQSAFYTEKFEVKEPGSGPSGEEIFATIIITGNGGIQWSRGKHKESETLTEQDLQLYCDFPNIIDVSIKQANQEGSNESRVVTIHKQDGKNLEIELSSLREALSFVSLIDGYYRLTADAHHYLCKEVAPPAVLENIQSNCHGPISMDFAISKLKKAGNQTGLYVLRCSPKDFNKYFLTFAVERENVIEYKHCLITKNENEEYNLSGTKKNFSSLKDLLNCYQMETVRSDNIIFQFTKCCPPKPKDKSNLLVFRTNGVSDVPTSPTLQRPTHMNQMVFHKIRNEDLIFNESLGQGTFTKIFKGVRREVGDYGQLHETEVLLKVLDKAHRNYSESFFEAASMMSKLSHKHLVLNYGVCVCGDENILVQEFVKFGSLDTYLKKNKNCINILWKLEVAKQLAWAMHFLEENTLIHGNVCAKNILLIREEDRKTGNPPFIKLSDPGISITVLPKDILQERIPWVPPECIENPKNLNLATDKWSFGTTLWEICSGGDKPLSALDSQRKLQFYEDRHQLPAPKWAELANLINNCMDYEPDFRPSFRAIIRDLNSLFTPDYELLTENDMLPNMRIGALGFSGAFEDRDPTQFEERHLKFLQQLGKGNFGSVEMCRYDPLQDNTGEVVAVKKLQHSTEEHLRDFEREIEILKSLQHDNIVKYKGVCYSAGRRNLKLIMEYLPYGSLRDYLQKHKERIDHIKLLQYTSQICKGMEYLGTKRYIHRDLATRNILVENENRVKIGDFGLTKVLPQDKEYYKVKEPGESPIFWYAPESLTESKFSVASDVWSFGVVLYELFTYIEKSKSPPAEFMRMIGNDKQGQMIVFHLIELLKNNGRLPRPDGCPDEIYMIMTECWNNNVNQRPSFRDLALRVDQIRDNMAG
Chain of Glycogen synthase kinase-3 beta (Homo sapiens) (P49841 whole entry, looked up): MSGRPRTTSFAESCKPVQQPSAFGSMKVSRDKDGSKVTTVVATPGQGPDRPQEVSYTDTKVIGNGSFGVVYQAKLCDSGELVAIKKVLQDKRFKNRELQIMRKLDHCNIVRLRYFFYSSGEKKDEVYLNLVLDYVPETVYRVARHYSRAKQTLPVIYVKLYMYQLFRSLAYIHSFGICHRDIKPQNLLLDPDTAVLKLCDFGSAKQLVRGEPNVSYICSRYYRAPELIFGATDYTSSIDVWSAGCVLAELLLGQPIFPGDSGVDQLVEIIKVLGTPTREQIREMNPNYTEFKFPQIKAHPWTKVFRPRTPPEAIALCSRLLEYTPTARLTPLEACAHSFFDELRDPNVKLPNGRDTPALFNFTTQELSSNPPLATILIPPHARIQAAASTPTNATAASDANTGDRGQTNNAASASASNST

One experiment has as its target Glycogen synthase kinase-3 beta (Homo sapiens) (UniProt P49841). The experiment in a line: NVS_ENZ_hGSK3b: NovaScreen (NVS) Enzymatic Assay for human Glycogen Synthase Kinase-3 beta (GSK3b) (AID 2283165). The method, boiled down: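 Recombinant enzyme with specific fluorescent substrate, 1 h, product separated by electrophoretic mobility shift. Primary duplicate screen at 25 uM; actives (e.g. 30% inhibition) followed in singleton concentration-response to 50 uM. Signal loss fitted versus DMSO.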
As for `CCN(C(=O)c1cc(C)cc(OC[C@H](C)Nc2ccncc2)c1)C(C)C`, the compound was classed as inactive.

With `CC1=CC(=O)CC(C)(C)C1`, the outcome was inactive. `CNS(=O)(=O)c1cc(C(=O)N2CCC(CCN3C4CCC3CC(n3c(C)nc5ccccc53)C4)(c3cccc(F)c3)CC2)c(Cl)cc1F` (stereo not given): the compound was called inactive.

The target in the next experiment is human Janus Kinase 2 (Jak2), JAK2 (gene 3717) (UniProt O60674). The experiment in a line: NVS_ENZ_hJak2: NovaScreen (NVS) Enzymatic Assay for human Janus Kinase 2 (Jak2) (AID 2283169). How it is done:
NVS_ENZ_hJak2 is a biochemical, single-readout assay that uses extracted gene-proteins in a cell-free assay. Measurements were taken 1 hour after chemical dosing in a 384-well plate.NVS_ENZ_hJak2 is one of one assay component(s) measured or calculated from the NVS_ENZ_hJak2 assay. It is designed to make measurements of enzyme activity, a form of enzyme reporter, as detected with fluorescence intensity signals by Fluorescence and electrophoretic mobility shift technology.Data from the assay component NVS_ENZ_hJak2 was analyzed into 1 assay endpoint. This assay endpoint, NVS_ENZ_hJak2, was analyzed in the positive analysis fitting direction relative to DMSO as the negative control and baseline of activity. Using a type of enzyme reporter, loss-of-signal activity can be used to understand changes in the enzymatic activity as they relate to the gene JAK2. Furthermore, this assay endpoint can be referred to as a primary readout, because this assay has produced multiple assay endpoints where this one serves a enzymatic activity function. To generalize the intended target to other relatable targets, this assay endpoint is annotated to the kinase intended target family, where the subfamily is non-receptor tyrosine kinase.
Binding assays used specific radioligands (tritiated, iodinated) with non-radioactive competitive displacement ligands in agonist or antagonist protocols (as indicated) and various reference compounds and inhibitors to titrate specific binding to receptors and transporters. Most enzyme assays (CYPs, kinases, phosphatases, proteases, HDACs) used recombinant protein and specific substrates (fluorescence mostly, some colorimetric and radioactive) and inhibitors, followed by a biochemical separation of substrate and product. All assays for the biochemical HTS were initially run in duplicate at a single concentration (10 uM for CYP450 assays and 25 uM for all others). Assay-chemical combinations meeting a pre-defined threshold (e.g., 30% inhibition and other criteria defined below) were then run in singleton concentration-response format with maximum concentration of 20 uM for CYPs and 50 uM for all others. Each assay was run with positive and negative controls, and concurrent controls on every plate. The follow-up (secondary) screen tested active chemical-pairs in concentration series, as well as a few additional assays not tested in the primary screen, some selected negative inactives, and several cases re-run in the concentration series for confirmatory purposes.
Turning to `COc1ccc2sc(C(=O)Nc3nnn[nH]3)c(OC(C)C)c2c1`, the AC50 is 8.74 µM (active). As for `O=C(O)c1cc(N=Nc2ccc(S(=O)(=O)Nc3ccccn3)cc2)ccc1O`, the outcome was inactive.

Take `CNS(=O)(=O)c1cc(C(=O)N2CCC(CCN3C4CCC3CC(n3c(C)nc5ccccc53)C4)(c3cccc(F)c3)CC2)c(Cl)cc1F` (stereo not given): the AC50 is 10.2 µM (active).

For another experiment, the target named is human Matrix Metalloproteinase-2 (MMP2), MMP2 (gene 4313) (UniProt P08253). The experiment can be described thus: NVS_ENZ_hMMP2: NovaScreen (NVS) Enzymatic Assay for human Matrix Metalloproteinase-2 (MMP2) (AID 2283184). Summed up: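 Cell-free recombinant MMP2 activity with a fluorescent substrate, read 1 h after dosing. Primary screen in duplicate at 25 uM; actives then run in concentration series; loss of signal fitted versus DMSO.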
Chain of human Matrix Metalloproteinase-2 (MMP2), MMP2 (gene 4313) (P08253 whole entry, looked up): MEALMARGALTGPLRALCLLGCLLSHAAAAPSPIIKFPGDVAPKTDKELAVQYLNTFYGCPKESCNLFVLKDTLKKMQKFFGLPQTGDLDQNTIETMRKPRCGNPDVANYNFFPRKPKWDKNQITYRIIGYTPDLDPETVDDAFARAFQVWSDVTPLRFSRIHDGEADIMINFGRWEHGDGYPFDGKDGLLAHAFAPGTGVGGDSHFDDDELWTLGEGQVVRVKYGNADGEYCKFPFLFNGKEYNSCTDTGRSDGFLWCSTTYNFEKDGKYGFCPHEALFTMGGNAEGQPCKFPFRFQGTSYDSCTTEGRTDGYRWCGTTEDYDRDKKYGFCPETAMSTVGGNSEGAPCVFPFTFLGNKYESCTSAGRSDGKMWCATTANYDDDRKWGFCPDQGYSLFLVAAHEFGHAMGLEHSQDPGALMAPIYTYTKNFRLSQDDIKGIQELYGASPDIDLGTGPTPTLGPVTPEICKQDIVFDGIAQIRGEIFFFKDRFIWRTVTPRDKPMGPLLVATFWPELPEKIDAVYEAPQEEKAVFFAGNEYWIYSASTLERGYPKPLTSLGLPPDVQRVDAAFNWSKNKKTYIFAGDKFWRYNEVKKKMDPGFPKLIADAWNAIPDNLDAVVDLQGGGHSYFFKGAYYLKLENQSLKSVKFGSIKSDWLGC
`CC[C@H](C)C(=O)O[C@H]1C[C@@H](C)C=C2C=C[C@H](C)[C@H](CC[C@@H]3C[C@@H](O)CC(=O)O3)[C@H]21`: the outcome was inactive. As to `O=C(O)c1cc(N=Nc2ccc(S(=O)(=O)Nc3ccccn3)cc2)ccc1O`, the outcome was inactive. For `CCc1cc(SCc2sc(-c3ccc(C(F)(F)F)cc3)nc2CN2CCN(c3ccc(OC)cc3)CC2)ccc1OCC(=O)O`, the AC50 is 19.8 µM (active). As to `CNS(=O)(=O)c1cc(C(=O)N2CCC(CCN3C4CCC3CC(n3c(C)nc5ccccc53)C4)(c3cccc(F)c3)CC2)c(Cl)cc1F` (stereo not given), the concentration at half-maximal activity (AC50) was 8.32 µM (active).
